Here are results for six compounds from ChEMBL document CHEMBL1961873, “Compounds: GSK PKIS; Assays: Nanosyn kinase panel” (2012).

In assay [1] the target is Calcium/calmodulin-dependent protein kinase type II subunit alpha (Homo sapiens) (UniProt Q9UQM7). As to conditions: at 1 µM.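 Note: reported value is a mean percent inhibition of CAMK2A.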
For assay [2], the target named is Calcium/calmodulin-dependent protein kinase type II subunit delta (Homo sapiens) (UniProt Q13557). As to conditions: at 0.1 µM.
Sequence of Calcium/calmodulin-dependent protein kinase type II subunit delta (Homo sapiens) (Q13557 whole entry): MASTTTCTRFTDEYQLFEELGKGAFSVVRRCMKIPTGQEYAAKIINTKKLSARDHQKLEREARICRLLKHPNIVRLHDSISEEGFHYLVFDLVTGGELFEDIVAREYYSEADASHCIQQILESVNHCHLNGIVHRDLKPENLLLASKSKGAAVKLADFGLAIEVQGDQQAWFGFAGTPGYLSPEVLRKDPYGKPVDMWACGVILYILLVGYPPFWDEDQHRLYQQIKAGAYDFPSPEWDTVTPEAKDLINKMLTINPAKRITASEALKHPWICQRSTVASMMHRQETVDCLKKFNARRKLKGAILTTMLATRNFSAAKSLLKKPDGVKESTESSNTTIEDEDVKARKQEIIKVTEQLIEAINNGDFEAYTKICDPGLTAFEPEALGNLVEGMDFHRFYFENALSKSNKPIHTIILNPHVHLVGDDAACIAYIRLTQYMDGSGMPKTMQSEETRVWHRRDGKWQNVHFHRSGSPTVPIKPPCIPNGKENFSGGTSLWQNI
Assay [3] has the same target. As to conditions: at 1 µM.
The target of assay [4] is T1, Calcium/calmodulin-dependent protein kinase type IV (Homo sapiens) (UniProt Q16566).
T1 sequence (whole entry): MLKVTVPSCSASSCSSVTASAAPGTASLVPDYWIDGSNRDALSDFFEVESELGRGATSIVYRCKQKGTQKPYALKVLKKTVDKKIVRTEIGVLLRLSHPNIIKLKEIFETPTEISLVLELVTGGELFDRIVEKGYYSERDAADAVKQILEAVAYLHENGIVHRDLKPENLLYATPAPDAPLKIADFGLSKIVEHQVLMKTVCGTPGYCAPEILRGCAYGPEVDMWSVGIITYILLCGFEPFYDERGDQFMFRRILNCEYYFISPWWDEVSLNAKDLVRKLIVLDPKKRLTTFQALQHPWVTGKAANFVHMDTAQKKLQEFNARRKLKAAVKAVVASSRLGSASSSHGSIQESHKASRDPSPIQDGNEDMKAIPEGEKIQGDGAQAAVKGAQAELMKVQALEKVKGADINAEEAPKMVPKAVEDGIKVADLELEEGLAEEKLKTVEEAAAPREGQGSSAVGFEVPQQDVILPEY
As to conditions: at 0.1 µM.

Assay [5] has as its target T1, Calcium/calmodulin-dependent protein kinase type IV (Homo sapiens). As to conditions: at 1 µM.
In assay [6] the target is T2, Serine/threonine-protein kinase Chk1 (Homo sapiens) (UniProt O14757).
T2 sequence (whole entry): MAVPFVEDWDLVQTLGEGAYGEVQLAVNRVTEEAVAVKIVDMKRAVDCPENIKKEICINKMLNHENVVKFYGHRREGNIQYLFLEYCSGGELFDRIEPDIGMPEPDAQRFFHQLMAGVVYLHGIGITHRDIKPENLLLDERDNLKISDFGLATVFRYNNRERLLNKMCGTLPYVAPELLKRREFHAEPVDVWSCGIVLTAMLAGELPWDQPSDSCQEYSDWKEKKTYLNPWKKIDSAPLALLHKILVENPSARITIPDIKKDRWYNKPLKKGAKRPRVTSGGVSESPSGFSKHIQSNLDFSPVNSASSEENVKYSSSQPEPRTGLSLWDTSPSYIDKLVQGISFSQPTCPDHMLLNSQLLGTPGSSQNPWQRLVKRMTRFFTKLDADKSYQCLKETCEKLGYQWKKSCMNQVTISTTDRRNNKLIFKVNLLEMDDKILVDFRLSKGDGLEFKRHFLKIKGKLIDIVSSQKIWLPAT
As to conditions: at 0.1 µM.

Assay [7] has as its target T2, Serine/threonine-protein kinase Chk1 (Homo sapiens). Particulars: at 1 µM.
Assay [8] has as its target Serine/threonine-protein kinase Chk2 (Homo sapiens) (UniProt O96017). Particulars: at 0.1 µM.
Assay [9] shares this target. Particulars: at 1 µM.
Assay [10] deals with Death-associated protein kinase 1 (Homo sapiens) (UniProt P53355). Particulars: at 0.1 µM.
Sequence of Death-associated protein kinase 1 (Homo sapiens) (P53355 whole entry, looked up): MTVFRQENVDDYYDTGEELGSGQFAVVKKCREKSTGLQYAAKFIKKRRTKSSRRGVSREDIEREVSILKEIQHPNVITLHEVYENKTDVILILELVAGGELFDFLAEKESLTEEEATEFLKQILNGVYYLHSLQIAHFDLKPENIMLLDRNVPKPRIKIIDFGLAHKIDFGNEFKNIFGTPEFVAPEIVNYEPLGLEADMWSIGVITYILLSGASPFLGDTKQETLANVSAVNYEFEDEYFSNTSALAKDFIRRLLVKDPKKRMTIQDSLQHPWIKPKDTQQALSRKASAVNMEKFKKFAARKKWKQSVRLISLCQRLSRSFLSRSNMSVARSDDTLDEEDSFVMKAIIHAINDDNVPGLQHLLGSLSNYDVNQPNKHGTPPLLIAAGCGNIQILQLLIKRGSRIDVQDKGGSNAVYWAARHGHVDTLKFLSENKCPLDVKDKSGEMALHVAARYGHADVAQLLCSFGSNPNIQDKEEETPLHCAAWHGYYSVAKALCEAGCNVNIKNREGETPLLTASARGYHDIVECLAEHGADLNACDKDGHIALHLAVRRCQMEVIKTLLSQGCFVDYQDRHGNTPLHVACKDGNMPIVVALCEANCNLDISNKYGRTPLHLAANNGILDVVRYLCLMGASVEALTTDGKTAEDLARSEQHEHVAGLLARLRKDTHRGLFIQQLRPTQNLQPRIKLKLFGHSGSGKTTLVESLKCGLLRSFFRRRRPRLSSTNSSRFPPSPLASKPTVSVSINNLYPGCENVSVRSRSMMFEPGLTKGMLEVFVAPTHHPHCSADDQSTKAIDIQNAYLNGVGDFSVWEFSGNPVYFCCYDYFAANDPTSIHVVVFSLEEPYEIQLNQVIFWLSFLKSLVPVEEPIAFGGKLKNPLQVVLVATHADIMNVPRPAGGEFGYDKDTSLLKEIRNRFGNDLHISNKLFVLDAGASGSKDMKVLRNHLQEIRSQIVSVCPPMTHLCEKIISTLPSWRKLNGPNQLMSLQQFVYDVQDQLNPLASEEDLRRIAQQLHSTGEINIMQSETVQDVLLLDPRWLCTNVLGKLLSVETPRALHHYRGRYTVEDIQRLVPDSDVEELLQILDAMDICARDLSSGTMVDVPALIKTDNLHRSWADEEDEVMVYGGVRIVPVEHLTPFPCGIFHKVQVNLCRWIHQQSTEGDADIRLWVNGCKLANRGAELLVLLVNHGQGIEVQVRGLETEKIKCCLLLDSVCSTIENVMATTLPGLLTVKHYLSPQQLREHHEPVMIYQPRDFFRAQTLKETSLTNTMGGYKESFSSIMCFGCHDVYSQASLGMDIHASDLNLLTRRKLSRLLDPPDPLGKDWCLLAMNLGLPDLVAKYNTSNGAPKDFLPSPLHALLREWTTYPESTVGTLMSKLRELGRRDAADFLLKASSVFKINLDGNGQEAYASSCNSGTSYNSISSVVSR
For assay [11] the target is unchanged. Particulars: at 1 µM.
The target of assay [12] is T3, Serine/threonine-protein kinase DCLK2 (Homo sapiens) (UniProt Q8N568).
T3 sequence (whole entry): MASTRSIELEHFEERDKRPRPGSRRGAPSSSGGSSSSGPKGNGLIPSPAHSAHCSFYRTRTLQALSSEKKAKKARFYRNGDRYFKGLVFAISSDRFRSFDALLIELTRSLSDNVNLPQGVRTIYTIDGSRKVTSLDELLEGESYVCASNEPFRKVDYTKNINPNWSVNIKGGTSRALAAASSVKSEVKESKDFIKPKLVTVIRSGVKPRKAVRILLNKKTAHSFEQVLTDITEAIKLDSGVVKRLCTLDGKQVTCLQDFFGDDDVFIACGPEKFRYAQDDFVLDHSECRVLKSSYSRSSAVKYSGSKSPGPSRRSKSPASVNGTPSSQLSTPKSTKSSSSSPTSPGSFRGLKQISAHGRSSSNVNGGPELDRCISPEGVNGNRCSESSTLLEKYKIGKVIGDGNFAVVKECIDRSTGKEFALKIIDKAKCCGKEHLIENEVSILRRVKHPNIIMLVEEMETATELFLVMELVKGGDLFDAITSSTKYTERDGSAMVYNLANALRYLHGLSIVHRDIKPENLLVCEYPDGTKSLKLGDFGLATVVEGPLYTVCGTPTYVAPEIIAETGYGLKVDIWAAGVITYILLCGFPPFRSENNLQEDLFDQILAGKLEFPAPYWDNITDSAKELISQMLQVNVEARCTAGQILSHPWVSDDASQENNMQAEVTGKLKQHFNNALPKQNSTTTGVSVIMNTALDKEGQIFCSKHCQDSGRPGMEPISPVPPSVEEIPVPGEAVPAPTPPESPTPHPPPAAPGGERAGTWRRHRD
Particulars: at 0.1 µM.

Assay [13] concerns the target T3, Serine/threonine-protein kinase DCLK2 (Homo sapiens). As to conditions: at 1 µM.
Assay [14] concerns the target MAP kinase-activated protein kinase 2 (Homo sapiens) (UniProt P49137). Particulars: at 0.1 µM.
Assay [15] shares this target. Particulars: at 1 µM.
Assay [16] has as its target MAP kinase-activated protein kinase 3 (Homo sapiens) (UniProt Q16644). Particulars: at 0.1 µM.
Assay [17] has the same target. As to conditions: at 1 µM.
The target of assay [18] is Serine/threonine-protein kinase MARK1 (Homo sapiens) (UniProt Q9P0L2). As to conditions: at 0.1 µM.
Sequence of Serine/threonine-protein kinase MARK1 (Homo sapiens) (Q9P0L2 whole entry, looked up): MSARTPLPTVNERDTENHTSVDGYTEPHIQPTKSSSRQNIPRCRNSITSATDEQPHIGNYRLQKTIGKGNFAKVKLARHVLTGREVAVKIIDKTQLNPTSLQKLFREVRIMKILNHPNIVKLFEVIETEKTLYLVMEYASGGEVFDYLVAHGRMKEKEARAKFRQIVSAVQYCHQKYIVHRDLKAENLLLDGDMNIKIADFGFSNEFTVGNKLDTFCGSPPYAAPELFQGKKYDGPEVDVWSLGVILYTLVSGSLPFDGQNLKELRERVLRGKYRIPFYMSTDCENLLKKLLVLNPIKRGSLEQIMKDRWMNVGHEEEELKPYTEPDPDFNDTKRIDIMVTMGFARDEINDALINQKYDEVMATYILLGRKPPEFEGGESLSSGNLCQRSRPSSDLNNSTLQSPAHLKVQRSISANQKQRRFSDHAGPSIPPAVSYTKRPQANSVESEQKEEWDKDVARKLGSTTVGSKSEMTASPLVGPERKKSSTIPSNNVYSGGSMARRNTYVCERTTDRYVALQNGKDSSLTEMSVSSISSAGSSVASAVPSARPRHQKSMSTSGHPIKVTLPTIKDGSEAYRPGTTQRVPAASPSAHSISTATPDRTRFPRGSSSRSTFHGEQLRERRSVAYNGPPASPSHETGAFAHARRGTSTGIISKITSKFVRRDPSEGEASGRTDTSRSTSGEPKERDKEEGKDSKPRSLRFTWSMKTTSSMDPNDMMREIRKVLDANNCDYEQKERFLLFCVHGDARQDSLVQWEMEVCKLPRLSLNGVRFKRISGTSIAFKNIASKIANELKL
Assay [19] has the same target. As to conditions: at 1 µM.
Assay [20] has as its target MAP/microtubule affinity-regulating kinase 3 (Homo sapiens) (UniProt P27448). As to conditions: at 0.1 µM.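 Note: mean percent inhibition of MARK3 kinase activity, measured within the GSK PKIS screening panel.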

Sequence of MAP kinase-activated protein kinase 3 (Homo sapiens) (Q16644 whole entry, looked up): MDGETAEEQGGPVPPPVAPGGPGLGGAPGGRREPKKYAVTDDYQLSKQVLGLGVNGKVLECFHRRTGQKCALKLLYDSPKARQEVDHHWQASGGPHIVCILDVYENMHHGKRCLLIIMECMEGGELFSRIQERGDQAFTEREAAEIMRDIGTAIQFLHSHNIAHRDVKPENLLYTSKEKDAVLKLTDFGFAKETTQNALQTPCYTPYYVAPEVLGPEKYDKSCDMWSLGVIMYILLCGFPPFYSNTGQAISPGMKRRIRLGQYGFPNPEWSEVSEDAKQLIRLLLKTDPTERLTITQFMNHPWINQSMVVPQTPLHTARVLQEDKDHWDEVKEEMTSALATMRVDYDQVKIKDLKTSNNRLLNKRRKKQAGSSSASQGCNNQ
Sequence of MAP/microtubule affinity-regulating kinase 3 (Homo sapiens) (P27448 whole entry, looked up): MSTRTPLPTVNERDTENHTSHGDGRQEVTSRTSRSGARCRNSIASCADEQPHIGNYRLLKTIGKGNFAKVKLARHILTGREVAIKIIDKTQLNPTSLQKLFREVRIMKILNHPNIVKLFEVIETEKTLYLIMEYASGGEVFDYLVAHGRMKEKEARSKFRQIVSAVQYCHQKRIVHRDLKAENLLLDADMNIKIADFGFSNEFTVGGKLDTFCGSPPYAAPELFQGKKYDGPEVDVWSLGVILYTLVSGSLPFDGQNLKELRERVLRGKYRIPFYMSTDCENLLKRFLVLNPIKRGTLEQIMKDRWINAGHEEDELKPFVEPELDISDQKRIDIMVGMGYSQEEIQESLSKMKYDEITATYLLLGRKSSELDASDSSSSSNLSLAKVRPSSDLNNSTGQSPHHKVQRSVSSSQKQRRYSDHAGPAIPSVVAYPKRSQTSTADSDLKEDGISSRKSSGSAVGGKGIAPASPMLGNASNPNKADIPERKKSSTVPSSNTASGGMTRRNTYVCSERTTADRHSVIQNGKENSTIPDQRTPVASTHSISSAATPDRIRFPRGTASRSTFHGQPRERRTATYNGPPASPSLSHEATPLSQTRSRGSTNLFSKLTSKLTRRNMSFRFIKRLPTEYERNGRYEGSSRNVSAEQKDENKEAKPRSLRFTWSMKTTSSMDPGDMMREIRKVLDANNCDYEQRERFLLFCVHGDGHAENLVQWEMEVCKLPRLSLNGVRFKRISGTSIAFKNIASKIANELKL
Sequence of MAP kinase-activated protein kinase 2 (Homo sapiens) (P49137 whole entry, looked up): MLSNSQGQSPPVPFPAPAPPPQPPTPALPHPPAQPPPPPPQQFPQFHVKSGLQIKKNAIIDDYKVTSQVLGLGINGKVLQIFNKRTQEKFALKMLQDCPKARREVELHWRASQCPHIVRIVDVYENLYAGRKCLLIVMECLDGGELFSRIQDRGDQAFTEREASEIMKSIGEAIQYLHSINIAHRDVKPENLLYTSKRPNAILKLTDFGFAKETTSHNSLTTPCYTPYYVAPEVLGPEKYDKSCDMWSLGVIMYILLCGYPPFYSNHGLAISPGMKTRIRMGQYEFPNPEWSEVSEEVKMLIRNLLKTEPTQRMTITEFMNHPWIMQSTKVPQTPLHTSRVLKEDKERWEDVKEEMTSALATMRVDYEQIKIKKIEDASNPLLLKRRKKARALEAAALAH
Sequence of Serine/threonine-protein kinase Chk2 (Homo sapiens) (O96017 whole entry): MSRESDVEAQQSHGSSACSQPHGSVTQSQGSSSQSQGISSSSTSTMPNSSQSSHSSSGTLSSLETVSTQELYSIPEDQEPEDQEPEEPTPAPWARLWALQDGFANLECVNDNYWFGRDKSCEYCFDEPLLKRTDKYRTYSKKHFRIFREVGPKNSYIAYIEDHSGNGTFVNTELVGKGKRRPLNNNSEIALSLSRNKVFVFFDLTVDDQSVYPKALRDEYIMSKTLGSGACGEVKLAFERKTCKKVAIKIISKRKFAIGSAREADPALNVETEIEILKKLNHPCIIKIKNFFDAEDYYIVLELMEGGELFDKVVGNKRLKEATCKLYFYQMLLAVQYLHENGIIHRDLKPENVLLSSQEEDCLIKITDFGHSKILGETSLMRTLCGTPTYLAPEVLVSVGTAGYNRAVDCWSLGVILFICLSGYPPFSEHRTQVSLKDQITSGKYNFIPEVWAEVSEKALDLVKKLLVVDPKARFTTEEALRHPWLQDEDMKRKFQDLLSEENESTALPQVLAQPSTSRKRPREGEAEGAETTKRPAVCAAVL

In general, inhibition refers to the change of the read-out against control, counted positive when it falls. With `NS(=O)(=O)c1ccc(N/N=C2\C(=O)Nc3cccc(CCc4ccncc4)c32)cc1`, the inhibition was 1.32% in assay [1]; -0.63% in [2]; 4.29% in assay [3]; 1.59% in [4]; 0.34% in assay [5]; 1.74% in [6]. For the same compound, the inhibition in assay [7] was 1.93%; in [8], -0.6%; in assay [9], 0.61%; in assay [10], -0.39%; in [11], -1.65%; in [12], -0.47%. For the same compound, the inhibition in assay [13] was -0.08%; in [14], -0.02%; in assay [15], -0.84%; in [16] it was 0.82%; in assay [17], 0.37%; in assay [18] it was 2.29%. For the same compound, the inhibition was determined as 5.9% in assay [19] and 1.2% in assay [20].
For the compound `CCS(=O)(=O)c1ccc(OC)c(Nc2ncc(-c3cccc(F)c3)o2)c1`, the inhibition is 5.43% in assay [1]; 4.73% in assay [2]; 10.6% in assay [3]; -0.92% in assay [4]; 1.07% in assay [5]; 3.94% in assay [6]. Also, the inhibition in assay [7] is 12.9%; in assay [8], 2.75%; in assay [9], 4.65%; in assay [10] it was 7.21%; in assay [11], 7%; in assay [12] it was 1.71%. Moreover, the inhibition turned out to be 1.48% in assay [13]; 2.52% in [14]; 3.2% in [15]; 7.02% in [16]; 7.04% in assay [17]; 1.75% in [18]. Also, the inhibition in assay [19] was determined as 4.44%; in [20], 3.77%.
On to `COc1cc(N2CCN(C(C)C)CC2)ccc1Nc1nc(Nc2cccc(F)c2C(=O)O)c2cc[nH]c2n1`, for which the inhibition in assay [1] was 4.14%; in [2], 3.26%; in [3] it was 6.33%; in assay [4] it was -2.13%; in [5] it was -1.74%; in assay [6] it was 1.97%. The inhibition in assay [7] amounted to 6.1%; in assay [8], 4.99%; in assay [9], 26.3%; in [10], 3.88%; in [11] it was 2.32%; in assay [12], 0.91%. Besides, the inhibition in [13] came out at 1.63%; in [14], 2.14%; in assay [15], 1.32%; in assay [16], 4.39%; in assay [17] it was 4.68%; in assay [18], 3.19%. Besides, the inhibition stood at 8.61% in assay [19] and 4.95% in assay [20].
Regarding `O=C(O[C@H]1CN[C@H](C#Cc2cc3ncnc(Nc4ccc5c(cnn5Cc5ccccc5)c4)c3s2)C1)N1CCOCC1`, the inhibition in assay [1] is -1.88%; in assay [2], 0.73%; in assay [3], 0.8%; in [4], 0.67%; in [5], -0.25%; in assay [6], 0.36%. For the same compound, the inhibition in [7] was -0.07%; in assay [8] it was -1.25%; in [9], 0.86%; in assay [10] it was -0.35%; in assay [11], -1.55%; in assay [12] it was -2.27%. The inhibition is -1.86% in assay [13]; -0.79% in assay [14]; -0.97% in [15]; 0% in assay [16]; -0.37% in [17]; 0.33% in assay [18]. Moreover, the results for the inhibition in assay [19] and in [20] were 3.97% and -1.73%, respectively.
Turning to `Fc1cccc(COc2ccc(Nc3ncncc3C#Cc3ccccc3)cc2Cl)c1`, the inhibition was 3.65% in assay [1]; 2.79% in [2]; 2.05% in assay [3]; -2.29% in [4]; -4.84% in [5]; 3.29% in [6]. Also, the inhibition amounted to 5.99% in assay [7]; 3.47% in assay [8]; 5.22% in [9]; 5.08% in [10]; 5.6% in assay [11]; 1.92% in assay [12]. Further, the inhibition in [13] was -0.09%; in assay [14], 2.63%; in assay [15] it was 2.47%; in assay [16], 4.72%; in assay [17], 6.08%; in assay [18], 4.09%. Also, the inhibition was determined as 5.61% in assay [19] and 4.58% in [20].
Take `CS(=O)(=O)CCNCc1ccc(-c2ccc3ncnc(Nc4ccc(OCc5ccccc5)cc4)c3c2)o1`: the inhibition in assay [1] is -1%; in assay [2], 2.72%; in assay [3], 1.68%; in [4] it was 2.07%; in [5] it was -0.36%; in assay [6] it was -1.5%. In addition, the inhibition in assay [7] was 0.28%; in [8], 3.41%; in assay [9], 12.9%; in assay [10] it was 3.08%; in assay [11] it was 1.36%; in [12] it was 1.31%. The inhibition in assay [13] is 1.03%; in assay [14], 1.2%; in assay [15], 0.72%; in assay [16] it was 3.13%; in [17], 2.48%; in assay [18] it was 3.03%. The values for the inhibition in assay [19] and in [20] were 2.05% and 0.62%, respectively.
